The entries come from a sample that favours hits as a whole.
FECH inh – blocks human mitochondrial ferrochelatase activity | P22830 | purified FECH, Ni-mesoporphyrin absorbance 550 nm | calls only at 10 µM (by protocol) | hit rate 3.3% among 20,000;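 active means enzyme reaction rate more than 3 SD below the solvent-only control wells on the same plate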;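 further: lower slope than DMSO wells means FECH inhibition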
Target sequence (P22830 whole entry, looked up): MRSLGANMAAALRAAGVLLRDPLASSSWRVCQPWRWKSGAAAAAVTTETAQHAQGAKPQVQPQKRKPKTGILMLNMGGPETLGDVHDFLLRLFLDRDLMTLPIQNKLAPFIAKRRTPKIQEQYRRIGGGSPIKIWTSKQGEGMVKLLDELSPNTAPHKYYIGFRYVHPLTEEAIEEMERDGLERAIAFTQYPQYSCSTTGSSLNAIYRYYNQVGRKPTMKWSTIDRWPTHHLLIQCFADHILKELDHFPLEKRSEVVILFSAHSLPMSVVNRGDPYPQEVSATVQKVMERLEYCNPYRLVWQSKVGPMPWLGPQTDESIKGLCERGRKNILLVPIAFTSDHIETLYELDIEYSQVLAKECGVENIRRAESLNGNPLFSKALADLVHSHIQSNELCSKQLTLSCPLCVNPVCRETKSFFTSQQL
* = called active by the depositor.

What do the screens show for `O=C(NC1CCCCCC1)N1CCC(n2cc(CCO)nn2)CC1`?
FECH inh: inactive

What do the screens show for `COCc1nc2cccnc2n1C1CCN(S(=O)(=O)c2ccc(NC(C)=O)cc2)CC1`?
FECH inh: active

Results for COc1ccc(CCNC(=O)CN2CCCN(Cc3ccccc3)S2(=O)=O)cc1OC ?
FECH inh: inactive

Results for CCCc1cc(=O)n2[nH]c(CNc3cccc(C)c3)nc2n1 ?
FECH inh: active

How did Cc1cc(Nc2ccc(OC(=O)c3ccncc3)cc2)n2nc(-c3cccnc3)nc2n1 do in these assays?
FECH inh: inactive

How did Cc1ccc(NCc2nc3nc(C)c(Cc4ccc(Cl)cc4)c(=O)n3[nH]2)cc1 do in these assays?
FECH inh: inactive

Results for COc1ccc(CC(=O)Nc2ccccc2Sc2c(C)c(C)nc3nc(-c4ccccc4)nn23)cc1 ?
FECH inh: inactive

How did COCCN(Cc1cccs1)C(=O)c1cc(C)c(C)s1 do in these assays?
FECH inh: inactive

How did Cc1ccc(-n2c(CN3CCN(S(=O)(=O)c4ccc(F)cc4)CC3)nc3cccnc32)cc1 do in these assays?
FECH inh: inactive

Results for Cc1ccc(NC(=O)CNCCNc2ncccc2C)c(C)c1 ?
FECH inh: active

Results for CN(C)CCNC(=O)c1nc[nH]c1C(=O)NCc1ccccn1 ?
FECH inh: inactive

How did COc1ccc(CNS(=O)(=O)c2ccc(C(=O)N(C)C)s2)cc1 do in these assays?
FECH inh: inactive

How did O=C(C1CCN(Cc2ccc(-c3ccn[nH]3)o2)CC1)N1CCCC1 do in these assays?
FECH inh: inactive

How did Cc1nc(C(C)C)sc1C(=O)N1CCC2(CC1)c1ccccc1[C@@H](N)[C@@H]2O do in these assays?
FECH inh: inactive

Results for CCOc1ccc(NC(=O)CN2CCCN(Cc3ccccc3)S2(=O)=O)cc1 ?
FECH inh: active

What do the screens show for `Cc1cccc(N(Cc2nc3nc(C)cc(C)n3n2)C(=O)CC(C)C)c1`?
FECH inh: inactive

What do the screens show for `C=CCNc1nc(SC)nc(-c2ccccc2)c1C#N`?
FECH inh: inactive

Results for COc1ccc(NC(=O)NCCn2c(-c3ccncc3)nc3cccnc32)cc1 ?
FECH inh: inactive

How did CCOc1ccccc1C(=O)Nc1ccccc1Sc1c(C)c(C)nc2ncnn12 do in these assays?
FECH inh: inactive

How did CN1CC(=O)N(CC(=O)Nc2ccc(-c3ccno3)cc2)c2ccccc2C1=O do in these assays?
FECH inh: active

Results for Cc1cccc(C(C(=O)NCc2nnc3n2CCC3)N(C)C)c1 (centres undefined) ?
FECH inh: inactive

What do the screens show for `Cc1cc(C)cc(NC(=O)NCCn2c(-c3ccncc3)nc3cccnc32)c1`?
FECH inh: inactive

What do the screens show for `CN1CCC(Cc2noc(-c3scc4c3OCCO4)n2)CC1`?
FECH inh: inactive

What do the screens show for `O=C(N[C@H]1COC[C@@H]1N1CCCCC1)c1ccc(-n2cnnn2)cc1`?
FECH inh: inactive

Results for Cc1ncc2c(=O)n(Cc3ccc(Br)cc3F)c(=O)n(C)c2n1 ?
FECH inh: inactive

What do the screens show for `CCCNC(=O)c1[nH]cnc1C(=O)NC(c1ccccc1)c1ccccc1`?
FECH inh: inactive

What do the screens show for `Cc1ccc(C(C)NC(=O)CN2CCC(OCc3cccnc3)CC2)cc1` (centres undefined)?
FECH inh: inactive

Results for Cc1ccc(CN2CCCN(CC(=O)NCCc3ccccc3)S2(=O)=O)cc1 ?
FECH inh: inactive

Results for Cc1ccccc1CN1CCC(CNC(=O)Cc2cccnc2)CC1 ?
FECH inh: inactive

Results for CC(C)CN(CC(C)C)c1ncc(NS(=O)(=O)c2ccc(F)cc2)cc1C(=O)O ?
FECH inh: inactive

What do the screens show for `CCOc1ccccc1C(=O)Nc1ccc(Sc2c(CC)c(C)nc3ncnn23)cc1`?
FECH inh: active

How did Cc1cc(NC(=O)c2ccccc2Br)n(-c2ncnc3c2cnn3-c2ccc(F)cc2)n1 do in these assays?
FECH inh: inactive

What do the screens show for `O=S(=O)(NCCn1c(-c2ccccc2)nc2cccnc21)c1ccc(Cl)cc1`?
FECH inh: inactive

What do the screens show for `Cc1cc(Nc2ccc(OC(=O)c3ccco3)cc2)n2nc(-c3cccnc3)nc2n1`?
FECH inh: active

Results for O=C(c1ccc(CN2C(=O)CCn3nccc32)cc1)N1CCN(c2cccc(Cl)c2)CC1 ?
FECH inh: inactive

How did Cc1c(-c2nccn2Cc2cccnc2)oc2ccccc12 do in these assays?
FECH inh: active

How did Cc1ccccc1CNC(=O)c1cccn1-c1nnc(N2CCCCC2)s1 do in these assays?
FECH inh: inactive

What do the screens show for `Cc1cccc(NCc2cc(=O)n3[nH]c(-c4ccc(C(C)(C)C)cc4)nc3n2)c1C`?
FECH inh: inactive

How did CCN(C(=O)c1coc(COc2ccc(OC)cc2)n1)[C@H]1COC[C@@H]1O do in these assays?
FECH inh: inactive

Results for CC(C)n1cnc2nc(CSc3ccccc3NC(=O)Cc3ccccc3)cc(=O)n21 ?
FECH inh: inactive

Results for CC(=O)N1CCCn2nc(C(=O)N3CCC3c3ccccc3)cc2C1 (centres undefined) ?
FECH inh: inactive

Results for CCCN1C(=O)c2ccc(C(=O)N(CC)C3CCOC(C)(C)C3)cc2C1=O (centres undefined) ?
FECH inh: inactive

What do the screens show for `COc1ccc(C(=O)Nc2cccc(OCc3cc(=O)n4ccc(C)cc4n3)c2)cc1`?
FECH inh: inactive

What do the screens show for `Cc1ccc(N(Cc2nc3nc(C)cc(C)n3n2)C(=O)Cc2ccc(Cl)cc2)cc1`?
FECH inh: active

What do the screens show for `CN(C)c1nc2ncnc(SCC(=O)Nc3ccc(F)cc3F)c2s1`?
FECH inh: inactive

What do the screens show for `CCOc1ccc(S(=O)(=O)NCCn2c(-c3ccc(C)cc3)nc3cccnc32)cc1`?
FECH inh: active

Results for Cc1cc(C)n2nc(CN(C(=O)c3ccc(F)cc3)c3ccccc3)nc2n1 ?
FECH inh: inactive

What do the screens show for `COc1cccc(Nc2nc(NCC3CCCO3)nc3c2cnn3-c2ccccc2)c1` (centres undefined)?
FECH inh: inactive

How did CC(C)Cc1ncc2c(n1)CN(C(=O)c1ccc(Cn3ccnc3)o1)C2 do in these assays?
FECH inh: inactive

Results for O=C(NCCN1CCCOC1=O)C1CCN(Cc2ccco2)CC1 ?
FECH inh: inactive

Results for c1ccc(-c2ncn(CCc3cccs3)c2C2CCOC2)cc1 (centres undefined) ?
FECH inh: inactive

What do the screens show for `CC(C)(C)NS(=O)(=O)c1cc(C(=O)N2CCCCC2)cs1`?
FECH inh: active

What do the screens show for `COc1cccc(CC(=O)NCc2nc3cccnc3n2Cc2ccc(C)cc2)c1`?
FECH inh: inactive

What do the screens show for `Cn1c(CNS(=O)(=O)c2ccc(C3CCCCC3)cc2)nc2cccnc21`?
FECH inh: inactive

Results for O=C(NCCc1ccc(O)cc1)[C@@]12CNC[C@@H]1CN(C1CCCC1)C2 ?
FECH inh: inactive

How did Cc1cc(N2CCCC2)nc(Nc2ccc(NC(=O)c3ccccc3Cl)cc2)n1 do in these assays?
FECH inh: inactive

Results for CCOc1ccccc1CN(C(=O)c1cn2cc(Cl)ccc2n1)C1CC1 ?
FECH inh: active

Results for CCOc1ccccc1NC(=O)CN1CCCN(Cc2ccc(OC)cc2)S1(=O)=O ?
FECH inh: inactive

Results for CCn1c(=O)n(Cc2ccc(C)cc2)c(=O)c2cnc(-c3ccc(Cl)cc3)nc21 ?
FECH inh: inactive

Source: PubChem
